Most compounds without a hit are left out; they make up all but 3.8% or so of the library.
Jurkat NFkB inh: inhibitors of the PMA/ionomycin-induced NF-kB reporter in Jurkat cells; inhibition, % at 4 µM; AID 435003; 330,000 compounds, 0.53% hits; PMA/ionomycin-induced NF-kB luciferase reporter, luminescence; in the data active = inhibition above about 50%
697 NFkB inh: lowers PMA/ionomycin-induced NF-kB signal in 697 B cells. 697 B-cell NF-kB luciferase reporter, 16 h. inhibition, % at 4 µM. 330,000 compounds, 0.33% hits; in the data active = inhibition above about 35%
Gli-Sufu block: Gli-Sufu pathway antagonism. Sufu-KO-LIGHT fibroblasts, Gli luciferase reporter luminescence. 340,000 compounds, 0.74% hits. inhibition, % at 5 µM;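 active = inhibition above about 55%, limit read from the data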
Mdm2 MdmX PPI: human Mdm2/MdmX binding inhibition; O15151+Q00987; SaOS-2 split-luciferase Mdm2/MdmX complementation, luminescence; inhibition, % at 8 µM; 330,000 compounds, 3% hits;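 active = inhibition of at least 50% at 8 µM in the primary screen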
Shn3 3UTR inh: reduces Shn3 3'UTR luciferase signal in osteoblasts | AID 588674 | Clone20 osteoblast Shn3 3'UTR firefly luciferase, 24 h | inhibition, % at 12.5 µM | 360,000 compounds, 0.52% hits;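 active = mean inhibition of at least 75% with every replicate also reaching 75%; inconclusive = mean inhibition at least 75% but some replicate below; inactive = mean inhibition below 75%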
Mdm2-MdmX conf: human Mdm2/MdmX binding inhibition, confirmed. shares compounds with Mdm2 MdmX PPI. luminescent assay. inhibition, % at 8 µM. 10,000 compounds, 55% hits. AID 489028; in the data active = inhibition above about 40%
Full FLuc ctr: counter-screen for Mdm2/MdmX inhibitors: full-length luciferase; shares compounds with Mdm2 MdmX PPI; SaOS-2 full-length luciferase counterscreen, luminescence; inhibition, % at 8 µM; 6,200 compounds, 77% hits; AID 504607;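 active = mean inhibition at 8 µM reaching about 37%, which flags the compound as non-specific, limit read from the data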;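 also: p53-null SaOS-2 cells with luciferase driven by a doxycycline-inducible promoter; compound on cells about two nights before reading with doxycycline added after day one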
Of the large screens only hits and unclear results are named; the others gave an inactive call (follow-up assays come after a bar, where shown).

Cc1ccc(NS(=O)(=O)c2ccc(-c3cnc(C4CC4)o3)cc2)cc1	Mdm2 MdmX PPI 53 | Mdm2-MdmX conf 51 | Full FLuc ctr 50
Cn1nc(C(=O)OCC(=O)Nc2ccccc2[N+](=O)[O-])c2ccccc2c1=O	none
COc1cccc(C(=O)Nc2ccc3c(cc2=O)[C@@H](NC(C)=O)CCc2cc(OC)c(OC)c(OC)c2-3)c1	Mdm2 MdmX PPI 71 | Mdm2-MdmX conf 66 | Full FLuc ctr 99
CCC(C)C(=O)OC1CCC=C2C=CC(C)C(CCC3CC(O)CC(=O)O3)C21 (stereo not given)	none (no result: Jurkat NFkB inh, 697 NFkB inh, Mdm2 MdmX PPI)
CC(=O)NC1=NN(C(C)=O)C(C)(c2cccs2)S1 (stereo not given)	Mdm2 MdmX PPI 55 | Mdm2-MdmX conf 42 | Full FLuc ctr 52
CSCC[C@H](NC(=O)c1ccc(Cl)c(S(=O)(=O)N2CCCC2)c1)c1nc2ccccc2[nH]1	none
CCOc1ccc(C(=O)O/N=C(\N)c2ccccn2)cc1	Mdm2 MdmX PPI 95 | Mdm2-MdmX conf 86 | Full FLuc ctr inactive
Cc1ccc(C(=O)OCC(=O)NCc2ccc3c(c2)OCO3)o1	none
Cc1ccc(-c2nc3cccnc3s2)cc1NC(=O)C1c2ccccc2Oc2ccccc21	Mdm2 MdmX PPI 70 | Mdm2-MdmX conf inactive
COc1ccc2nc(NC(=O)CSc3nc(SC)ns3)sc2c1	none
COC(=O)C1=C(C)NC(C)=C(C(=O)OC)C1C(=O)OC(C)C(=O)c1ccccc1 (stereo not given)	none
COc1cc2c(cc1NC(=S)NC(=O)/C=C/c1ccco1)oc1ccccc12	Mdm2 MdmX PPI 50 | Mdm2-MdmX conf inactive
COC(=O)[C@H](CC(C)C)N(Cc1ccccc1)S(=O)(=O)N(Cc1ccc(OC)cc1)[C@@H](CC(C)C)C(=O)OC	none
CCN(CC)CCNC(=O)c1ccc(NC(=O)c2cn(-c3ccc(F)cc3)nc2-c2cccc(OC)c2)cc1	Mdm2 MdmX PPI 96.4 | Mdm2-MdmX conf 58.2 | Full FLuc ctr inactive
COc1ccc(Cc2c(C(C)(C)C)nc3c(C)cc(Br)cn23)c(C)c1	none (no result: Jurkat NFkB inh, 697 NFkB inh, Gli-Sufu block, Mdm2 MdmX PPI)
CCOc1ccccc1NC(=O)CN(c1ccc(OC)cc1)S(=O)(=O)c1c(C)[nH]c(=O)[nH]c1=O	none
O=C(NCc1nc(-c2ccc(C(F)(F)F)cc2)no1)Nc1cc(Cl)cc(Cl)c1	Mdm2 MdmX PPI 93 | Mdm2-MdmX conf 81 | Full FLuc ctr 45
CC(C)C[C@H](NC(=O)c1nc[nH]c1C(=O)NC(c1ccccc1)c1ccccc1)C(=O)OC(C)(C)C	Mdm2 MdmX PPI 89 | Mdm2-MdmX conf inactive
CS(=O)(=O)c1sc(C#N)c2c1C(=O)CC(c1ccccc1)C2 (stereo not given)	Mdm2 MdmX PPI 99 | Mdm2-MdmX conf 100 | Full FLuc ctr inactive
Nc1c(C(=O)O)sc2nc(-c3ccccc3)c3c(c12)CCCC3	none
COc1cc(C(=O)Nc2cc3c(cc2N2CCCCC2)n(C)c(=O)n3C)cc(OC)c1OC	Mdm2 MdmX PPI 77.5 | Mdm2-MdmX conf 44.1 | Full FLuc ctr 71.9
Cc1cc(C(=O)CCl)c(C)n1-c1c(C)n(C)n(-c2ccccc2)c1=O	Mdm2 MdmX PPI 51 | Mdm2-MdmX conf inactive
O=C(CCS(=O)(=O)Cc1ccc(Cl)cc1)NCCc1ccccc1	none
COc1cccc(-n2c(SCC(=O)N3CCCCC3)nc3c([nH]c4ccccc43)c2=O)c1	Mdm2 MdmX PPI 79 | Mdm2-MdmX conf inactive
CCC(C)(C)NC(=O)CN(CC1CCCO1)C(=O)CNS(=O)(=O)c1ccccc1 (stereo not given)	none
O=C(CN1CCN(S(=O)(=O)c2ccccc2)CC1)Nc1ccnn1C1CCCC1	none
Cc1cccc(C)c1C(=NCCN(C)C)c1ccccc1	none
COc1ccc(Nc2nc(-c3ccccc3F)nc3ccccc23)cc1OC	Mdm2 MdmX PPI 55 | Mdm2-MdmX conf inactive
O=c1[nH]c(Nc2ccc3c(c2)OCCO3)nnc1Cc1ccc(Cl)cc1	none
COc1cc(NC(=O)CNC(=O)Cn2cnc3sc(C)c(C)c3c2=O)cc(OC)c1OC	none (no result: Jurkat NFkB inh, 697 NFkB inh, Gli-Sufu block, Mdm2 MdmX PPI)
CCOC(=O)C1=CC[C@@H](c2ccccc2)N(S(=O)(=O)c2ccc(C)cc2)[C@H]1C#N	none (no result: Jurkat NFkB inh, 697 NFkB inh, Gli-Sufu block, Mdm2 MdmX PPI)
CC(C)c1cc(C(C)C)c(S(=O)(=O)N2c3ccccc3[C@@]3(Br)C[C@H]4C(=O)N[C@@H](Cc5ccccc5)C(=O)N4[C@@H]23)c(C(C)C)c1	Mdm2 MdmX PPI 59.2 (no result: Shn3 3UTR inh) | Mdm2-MdmX conf inactive | Full FLuc ctr 106.1
